Compound activity as filed in PubChem BioAssay.
Shown are actives, neighbours in structure and some others; about 5.5% of the full set was active somewhere.
Giardia killer: kills Giardia lamblia; Giardia lamblia trophozoite viability; activity change, % at 7.66 µM, hits read low; hit rate 0.15% among 340,000; AID 540267; in the data active means activity change below about -80%; inconclusive means between about -30% and that limit;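 further: parasites exposed to compound for two days anaerobically before the ATP read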
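Giardia trophozoites, 100 cells per well, were exposed to compounds for 48 hrs at 37 deg C under anaerobic conditions; viability was then read as ATP content by bioluminescence after 15-30 min at room temperature.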
ELG1 DNA repair: ELG1-dependent DNA repair inhibition; hit rate 2.3% among 330,000; HEK293T ELG1-luciferase reporter, luminescence, 16 h; DNA damage induced by 5-fluorouridine; Potency, µM (top dose mostly 46.1 µM), without a hit: at the highest dose activity change, negative = inhibition, hits mostly inhibitors; further: potency means the concentration at half of the fitted maximal effect; nearly all actives have a fitted effect of over 55% in size
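Quantitative HTS, concentration-response format. 2,000 cells/well co-treated with 5-fluorouridine and compound, 16 hr in 5% CO2 at 37 °C; ONE-Glo luminescence read after 30 min.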
FBPA coupling cs: inhibits coupling enzyme system, counter-screen for aldolase hits; coupling enzyme system counterscreen, AmpLite Red fluorescence; activity change, negative = inhibition, % at 58.2 µM, hits read low; hit rate 0.67% among 290,000; in the data active means activity change below about -30%
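Activity here indicates interference with the coupling reaction, not aldolase inhibition. Compounds at 57.5 uM final met coupling enzymes for 10 min at RT; substrate and AmpLite Red detection followed, with a 525/598 nm fluorescence read after 20 min.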
Sfp inh: blocks B. subtilis Sfp PPTase activity; Potency, µM, for inactives: largest response in the series, negative = inhibition, actives largely listed as inhibitors; Q9F4F7; hit rate 3.5% among 310,000; Biochemical Sfp PPTase activity, qHTS;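 further: the enzyme is Sfp with the accession as filed and its product quenches rhodamine fluorescence; potency means the concentration at half of the fitted maximal effect; 0% = enzyme reaction without inhibitor and -100% = no enzyme wells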
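With Hepes-Na pH 7.6 buffer containing 10 mM MgCl2, Sfp (15 nM) modified BHQ-2-YbbR (12.5 uM) using rhodamine-CoA (5 uM). Two reads 30 minutes apart at 525/598 nm yielded each well's rate.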
ELG1 FLuc counter: luciferase inhibition in cell-free luciferin readout for ELG1 hits. shares compounds with ELG1 DNA repair. cell-free firefly luciferase luminescence counter-screen, ViewLux. Potency, µM (highest dose often 46.1 µM), inactives show top-dose activity change, negative = inhibition, most hits filed as inhibitors. hit rate 3% among 350. AID 624247; further: potency means the concentration at half of the fitted maximal effect
ELG1-Luc inh: inhibits ELG1-dependent DNA repair in HEK293T cells, confirmed. shares compounds with ELG1 DNA repair. HEK293T ELG1-luciferase levels, luminescence; cells co-treated with 5-fluorouridine. Potency, µM (titrated, usually from 46.1 µM), for the others: top-dose activity change, negative = inhibition, actives largely listed as inhibitors. hit rate 68% among 670; further: potency means the concentration at half of the fitted maximal effect; nearly all actives have a fitted effect of over 55% in size
ELG1 MMS Luc: confirmation of human ELG1 repair inhibitors, MMS stimulated; HEK293T luciferase-tagged ELG1 level, MMS stimulated; hit rate 53% among 670; shares compounds with ELG1 DNA repair; Potency, µM (series often up to 46.1 µM), for inactives: at the highest dose activity change, negative = inhibition, usual class: inhibitors; AID 624249; further: potency means the concentration at half of the fitted maximal effect; nearly all actives have a fitted effect of over 60% in size
ELG1 5-FU: confirmation of ELG1 repair inhibitors: viability with 5FU. shares compounds with ELG1 DNA repair. cell viability with 5-FU, ELG1-dependent repair. Potency, µM (titrated, usually from 46.1 µM), for inactives: at the top dose activity change, negative = viability loss, most hits filed as cytotoxic. 670 tested, under 10 active. AID 624250;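 further: ELG1-luc HEK293T cells cotreated with 5-fluorouridine at 10 µM final; potency means the concentration at half of the fitted maximal effect; viability measured 16 h after compound addition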
ELG1 MMS cell: confirmation of ELG1 repair inhibitors: viability with MMS | hit rate 33% among 670 | shares compounds with ELG1 DNA repair | Cell viability with MMS, ELG1-dependent DNA repair | Potency, µM (series often up to 46.1 µM), for the others: at the top dose activity change, negative = viability loss, usual class: cytotoxic;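 further: ELG1-luc HEK293T cells co-treated with 10 µM MMS; potency means the concentration at half of the fitted maximal effect; viability read 16 h after compound addition; nearly all actives have a fitted effect of over 60% in size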
ELG1 unstim viab: counter-screen for ELG1 repair inhibitors: unstimulated cell viability | shares compounds with ELG1 DNA repair | cell viability counter-screen, unstimulated, luminescence | Potency, µM (doses to about 45.9 µM), for inactives: top-dose activity change, negative = loss of viability, hits mostly cytotoxic | hit rate 8% among 900 | AID 624252;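 further: potency means the concentration at half of the fitted maximal effect; compound exposure lasted 16 hours before reading; nearly all actives have a fitted effect of over 55% in size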
FLuc enzyme: counter-screen for ELG1 repair inhibitors: firefly luciferase inhibition. Potency, µM (highest dose often 57.5 µM), for the others: at the top dose activity, negative = inhibition, most hits filed as inhibitors. purified firefly luciferase, luminescence counter-screen. AID 624253. hit rate 10% among 350. shares compounds with ELG1 DNA repair; further: potency means the concentration at half of the fitted maximal effect
Active calls of the source: *. Unless noted, the call rests on the fitted dose curve; in most records, active means well fitted curve in the direction sought with a large enough effect; inconclusive means small, poorly fitted or top-dose-only effect, or another doubt; inactive means no such curve, though single readings can be large; an effect the other way counts as inactive or inconclusive. Unless noted, on the % scale 0 is the no-effect control and ±100 the full control effect.

Results for C=CCN(c1ccccc1OC)S(=O)(=O)c1cccc(C(=O)NCc2cccs2)c1 ?
Giardia killer: 5.9; ELG1 DNA repair: -1.5%

Results for CCn1c(N2CCN(CC(=O)c3c[nH]c4ccccc34)CC2)nc2c1c(=O)[nH]c(=O)n2C ?
Giardia killer: 12.0; ELG1 DNA repair: 0.0%; FBPA coupling cs: -4.2; Sfp inh: -9.8%; ELG1 FLuc counter: 16.9%; ELG1-Luc inh: inconclusive; ELG1 MMS Luc: -3.8%; ELG1 5-FU: inconclusive; ELG1 MMS cell: -0.5%; ELG1 unstim viab: -9.2%; FLuc enzyme: 1.1%

What do the screens show for `O=[N+]([O-])c1ccc(-c2ccc(/C=N/O)o2)cc1`?
Giardia killer: 8.0; ELG1 DNA repair: inconclusive; FBPA coupling cs: 0.9; Sfp inh: -0.3%

Results for CC1CCN(C(=S)NC(=O)c2ccc(F)cc2)CC1 ?
Giardia killer: -15.2; ELG1 DNA repair: 11.4%

Results for Cc1ccc(S(=O)(=O)N2CCCCC2)cc1NC(=O)CNc1ccc(C(F)(F)F)cc1 ?
Giardia killer: -21.9; ELG1 DNA repair: 3.66µM*; ELG1-Luc inh: inconclusive; ELG1 MMS Luc: 31.5µM*; ELG1 5-FU: -3.3%; ELG1 MMS cell: 28.1µM*; ELG1 unstim viab: inconclusive

What do the screens show for `O=C1N/C(=N\S(=O)(=O)c2ccccc2)S/C1=C\c1cc([N+](=O)[O-])ccc1O`?
Giardia killer: 8.3; ELG1 DNA repair: 2.0%; FBPA coupling cs: 12.8; Sfp inh: 12.7%

What do the screens show for `CN(C)c1ccc(-c2cc3ccccc3c(=O)o2)cc1`?
Giardia killer: -22.5; ELG1 DNA repair: inconclusive; ELG1 FLuc counter: 85.7%; ELG1 unstim viab: inconclusive; FLuc enzyme: 0.184µM*

What do the screens show for `CCCN1CNc2c(c(=O)[nH]c(=S)n2CCCc2ccccc2)C1`?
Giardia killer: 11.2

How did CC(=O)c1cn(CC(=O)Nc2ccc(C)c(C)c2)c2ccccc12 do in these assays?
Giardia killer: -14.6; ELG1 DNA repair: 2.06µM*; FBPA coupling cs: 2.6; Sfp inh: 21.9%; ELG1-Luc inh: -10.2%; ELG1 MMS Luc: inconclusive; ELG1 5-FU: -4.0%; ELG1 MMS cell: inconclusive; ELG1 unstim viab: -4.3%

Results for COc1cc(C)nc(NCc2ccccc2)n1 ?
Giardia killer: 14.9; ELG1 DNA repair: inconclusive; FBPA coupling cs: -0.3; Sfp inh: -2.8%

What do the screens show for `O=C(Nc1cnn(Cc2ccc(F)cc2)c1)c1cnn2c(C(F)F)cc(-c3ccccc3)nc12`?
Giardia killer: 4.7; ELG1 DNA repair: 2.31µM*; FBPA coupling cs: 2.3; Sfp inh: 14.1µM*; ELG1 FLuc counter: inconclusive; ELG1-Luc inh: 5µM*; ELG1 MMS Luc: 12.6µM*; ELG1 5-FU: inconclusive; ELG1 MMS cell: inconclusive; ELG1 unstim viab: inconclusive; FLuc enzyme: -11.4%

What do the screens show for `COCCCNC(=O)CCCN1C(=O)c2cccnc2Sc2ccccc21`?
Giardia killer: 11.1; ELG1 DNA repair: 16.9%; FBPA coupling cs: -1.1; Sfp inh: 10.8%

How did Cc1ccccc1CS(=O)(=O)CCC(=O)NCc1ccc(F)cc1Cl do in these assays?
Giardia killer: 12.2; ELG1 DNA repair: 7.3%; Sfp inh: 22.6%

How did Cn1cccc1/C=N\NC(=O)Cc1ccc(Br)c2ccccc12 do in these assays?
Giardia killer: 5.4; ELG1 DNA repair: 3.66µM*; FBPA coupling cs: -1.0; Sfp inh: 14.2%; ELG1-Luc inh: inconclusive; ELG1 MMS Luc: 7.91µM*; ELG1 5-FU: -13.1%; ELG1 MMS cell: 7.91µM*; ELG1 unstim viab: inconclusive

How did Cc1ccc(-c2cc(C(F)(F)F)n3nc(C(=O)Nc4c(C)n(C)n(-c5ccccc5)c4=O)cc3n2)cc1 do in these assays?
Giardia killer: -14.9; ELG1 DNA repair: -17.0%; FBPA coupling cs: 1.7; Sfp inh: -8.5%

What do the screens show for `N#Cc1cc2cc3c(cc2nc1SCC(=O)N1CCOCC1)OCCO3`?
Giardia killer: -18.3; ELG1 DNA repair: inconclusive; FBPA coupling cs: -1.5; Sfp inh: 0.5%; ELG1 FLuc counter: -13.3%; ELG1 unstim viab: inconclusive; FLuc enzyme: inconclusive

What do the screens show for `CN(C)CCN(C(=O)c1ccc(S(=O)(=O)N2CCCC2)cc1)c1nc2ccc(Br)cc2s1`?
Giardia killer: 6.1; ELG1 DNA repair: inconclusive; Sfp inh: -16.9%

How did CC1CCc2nc(-c3cc4c(ccc5ccccc54)oc3=O)sc2C1 (configuration not stated) do in these assays?
Giardia killer: -4.7

How did Cc1ccc(S(=O)(=O)C2(C(=O)N3CCN(c4ccccc4F)CC3)CC2)cc1 do in these assays?
Giardia killer: -0.5; ELG1 DNA repair: -1.2%; FBPA coupling cs: 2.0; Sfp inh: 16.4%

What do the screens show for `CCCC(=O)N1CCc2cc(OC)c(OC)cc2C1COc1ccccc1OC` (configuration not stated)?
Giardia killer: 5.2; ELG1 DNA repair: -8.1%; FBPA coupling cs: 0.1; Sfp inh: 13.2%; ELG1 FLuc counter: 10.2%; ELG1-Luc inh: 8.89µM*; ELG1 MMS Luc: inconclusive; ELG1 5-FU: 3.9%; ELG1 MMS cell: inconclusive; ELG1 unstim viab: -5.3%; FLuc enzyme: -5.2%
